Paper PMC5540273 (PLoS ONE, 2017)
Several values for one entry are separate records, joined by “and”; a condition that tells them apart may be missing. Equal entries are not always repeated. Where two headings read alike, the source gives them in different places.

What was measured:
AAK1 = conditions: concentration: 1 μM, replicates: in singlicate; n = 1
ABL1-nonphosphorylated = conditions: concentration: 1 μM, replicates: in singlicate, n = 1
ABL1-phosphorylated = conditions: concentration: 1 μM, replicates: in singlicate, n = 1
ABL2 = conditions: concentration: 1 μM, replicates: in singlicate, n = 1
ACVR1B = conditions: concentration: 1 μM, replicates: in singlicate, n = 1
ACVR1 = conditions: concentration: 1 μM, replicates: in singlicate, n = 1
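Also: KINOMEscan kinase panel screen.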

Row | Compound | %Inh (AAK1) [%] | %Inh (ABL1-nonphosphorylated) [%] | %Inh (ABL1-phosphorylated) [%] | %Inh (ABL2) [%] | %Inh (ACVR1B) [%] | %Inh (ACVR1) [%] | %Inh (ABL1-nonphosphorylated; 1 µM) | %Inh (ABL1-phosphorylated; 1 µM) | %Inh (ABL2; 1 µM) | %Inh (ACVR1B; 1 µM) | %Inh (ACVR1; 1 µM)
1 | Cc1cccc(Cn2ccn3c(=O)cc(N4CCOCC4)nc23)c1 [GSK2297542] | 15 | 7 | 0 | 13 | 0 | 0 |  |  |  |  | 
2 | Cn1ccc2ncnc(Oc3ccc(NC(=O)Nc4ccncc4)c(Cl)c3)c21 | 0 | 31 | 3 | 0 | 23 | 0 |  |  |  |  | 
3 | CC(C)(CN)c1nc(-c2ccc(Cl)c(O)c2)c(-c2ccncc2)[nH]1.O=C(O)C(F)(F)F [SB-477794] | 0 |  |  |  |  |  | 96.1% and 94.7% | 99.4% and 98.9% | 92.4% and 89% | 87% and 91.7% | 96.5% and 93.4%
4 | Cc1c2ccc(N(C)c3ccnc(Nc4cccc(S(N)(=O)=O)c4)n3)cc2nn1Cc1ccccc1.Cl.Cl [GW787226] | 2 | 98.4 | 61 | 71 | 6 | 0 |  |  |  |  | 
5 | COc1ccc(S(=O)(=O)NC2CCN(c3cc(C)nc(Nc4cccc(C#N)c4)n3)CC2)cc1.O=C(O)C(F)(F)F [GSK1653539] | 0 | 0 | 0 | 1 | 0 | 0 |  |  |  |  | 
6 | NCC(NC(=O)c1cc(-c2cn[nH]c2)c(-c2ccnc3[nH]ccc23)s1)c1ccccc1.O=C(O)C(F)(F)F.O=C(O)C(F)(F)F (stereo not drawn) [GSK1325775] | 86 | 1 | 0 | 0 | 0 | 52 |  |  |  |  | 
7 | Cl.Oc1cccc(Nc2ccnc3cc(-c4ccncc4)ccc23)c1 [GW494601] | 42 | 100 | 99.9 | 99.4 | 67 | 99.8 |  |  |  |  | 
8 | Cc1cn2c(=O)cc(N3CCOCC3)nc2n1Cc1cccc(Cl)c1Cl [GSK2334006] | 14 | 73 | 63 | 41 | 9 | 18 |  |  |  |  | 
9 | COc1cc2c(cc1OC[C@@H](O)CO)ncc1c3ccc(C#N)cc3[nH]c21 | 78 | 49 | 21 | 0 | 0 | 0 |  |  |  |  | 
10 | CCn1cnc2c(N)ncnc21 [GW345098] | 0 | 33 | 35 | 12 | 0 | 7 |  |  |  |  | 
11 | [2H]C([2H])(c1cccc(C(F)(F)F)c1C)n1ccn2c(=O)nc(N3CCOCC3)cc12 [GSK2336394] | 0 | 0 | 0 | 17 | 0 | 0 |  |  |  |  | 
12 | COc1ccc(Nc2nccc(N3CCC(NC(=O)Nc4cccc(C(C)=O)c4)C3)n2)cc1 (stereo not drawn) [GSK1379731] | 0 | 0 | 0 | 7 | 0 | 0 |  |  |  |  | 
13 | CN(C(=O)c1ccc(-c2cc(-c3c[nH]nc3-c3ccccn3)ccn2)cc1)C1CCOCC1 [GW810083] | 0 | 57 | 0 | 0 | 52 | 0 |  |  |  |  | 
14 | Fc1ccc(-c2nn3c(OCC(F)(F)F)cccc3c2-c2ccncc2)cc1 [GW514784] | 0 | 0 | 0 | 5 | 61 | 13 |  |  |  |  | 
15 | Cc1nnc(-c2ccc3occ(-c4ccc(C(C)O)cc4)c3c2)o1 (stereo not drawn) | 23 | 64 | 36 | 8 | 14 | 15 |  |  |  |  | 
16 | O=C(NCCCN1CCOCC1)c1cccc(Nc2nccc(Nc3ccc(Oc4ccccc4)cc3)n2)c1 [GW663929] | 8 | 73 | 45 | 47 | 0 | 14 |  |  |  |  | 
17 | COC(=O)Nc1nc2cc(Oc3ccc(NC(=O)Nc4cc(F)ccc4F)cc3)ccc2[nH]1.Cl [GW701424] | 30 | 94.5 | 40 | 74 | 0 | 0 |  |  |  |  | 
18 | CCCCCc1nc2c(N)ncnc2n1CCCCC [SKF-97255] | 6 | 31 | 30 | 0 | 26 | 0 |  |  |  |  | 

Row | Compound | %Inh (AAK1) [%] | %Inh (ABL1-nonphosphorylated) [%] | %Inh (ABL1-phosphorylated) [%] | %Inh (ABL2) [%] | %Inh (ACVR1B) [%] | %Inh (ACVR1) [%] | %Inh (ABL1-nonphosphorylated; 1 µM) | %Inh (ABL1-phosphorylated; 1 µM) | %Inh (ABL2; 1 µM) | %Inh (ACVR1B; 1 µM) | %Inh (ACVR1; 1 µM)
19 | O=c1cc(N2CCOCC2)nc2n(Cc3cccc(F)c3)ccn12 [GSK2297430] | 5 | 0 | 0 | 2 | 0 | 1 |  |  |  |  | 
20 | O=c1cc(N2CCOCC2)nc2n(Cc3cccc(Cl)c3Cl)c(C3CC3)nn12 [GSK2358994] | 14 | 28 | 20 | 5 | 0 | 0 |  |  |  |  | 
21 | N#Cc1ccc(-c2cc(-c3c[nH]nc3-c3ccccn3)ccn2)cc1 [GW693028] | 0 | 7 | 29 | 10 | 56 | 59 |  |  |  |  | 
22 | Cn1cc(-c2ccc3c(c2)CCN3C(=O)Cc2ccccc2Cl)c2c(N)ncnc21 [GSK2608885] | 25 | 95.9 | 23 | 85 | 0 | 0 |  |  |  |  | 
23 | CCc1ccnc(/C=C/c2n[nH]c3cc(Sc4ccccc4C(=O)NC)ccc23)c1 | 22 | 98 | 89 | 76 | 3 | 0 |  |  |  |  | 
24 | COc1ccc(Nc2nccc(N3CCC(NC(=O)Nc4cc(C)ccc4C)C3)n2)cc1 (stereo not drawn) [GSK1379741] | 17 | 0 | 0 | 14 | 0 | 0 |  |  |  |  | 
25 | COc1cc2c(cc1OCCN1CCN(C)CC1)ncc1c3ccc(C#N)cc3[nH]c21 | 96.2 | 82 | 69 | 6 | 0 | 0 |  |  |  |  | 
26 | COc1ccc(Nc2ncc(C#N)c(Nc3ccccc3C(N)=O)n2)cc1N1CCN(C)CC1.Cl [GSK1558669] | 97.2 | 100 | 100 | 99.2 | 33 | 33 |  |  |  |  | 
27 | O=C1NC(=O)C(N2CCc3ccccc32)=C1c1cccc(Cl)c1 [SB-408010] | 2 | 33 | 0 | 10 | 14 | 0 |  |  |  |  | 
28 | Cc1cccc(-c2nc(Nc3ccc4ncsc4c3)c3ccccc3n2)n1 [GW867588] | 7 | 0 | 0 | 20 | 35 | 15 |  |  |  |  | 
29 | Nc1nccc(-c2c(-c3ccc(F)cc3)ncn2C2CCN(CC(F)(F)F)CC2)n1 [SB-236560] | 5 | 46 | 0 | 0 | 0 | 19 |  |  |  |  | 
30 | c1ccc(-c2n[nH]cc2-c2ccnc3ccccc23)nc1 [GW271431] | 16 | 14 | 1 | 16 | 79 | 46 |  |  |  |  | 
31 | O=C1Cc2cc(Nc3nc(NCc4cccc(S(=O)(=O)C(F)(F)F)c4)ncc3C(F)(F)F)ccc2N1 | 8 | 0 | 0 | 0 | 0 | 3 |  |  |  |  | 
32 | CN(C1=C(c2ccccc2)C(=O)NC1=O)c1ccccc1 [SB-334860] | 7 | 0 | 0 | 0 | 0 | 1 |  |  |  |  | 
33 | O=C(c1ccc(-c2cc(-c3c[nH]nc3-c3ccccn3)ccn2)cc1)N1CCOCC1 [GW812171] | 0 | 36 | 29 | 2 | 76 | 0 |  |  |  |  | 
34 | CSc1ccc(-c2cc3ncnc(SCC(=O)O)c3s2)cc1 | 0 | 0 | 0 | 0 | 0 | 0 |  |  |  |  | 
35 | COc1ccc(CNC(=O)NC2CCN(c3ccnc(Nc4ccc(OC)cc4)n3)C2)cc1 (stereo not drawn) [GSK1379727] | 0 | 0 | 0 | 2 | 0 | 0 |  |  |  |  | 
36 | O=C(NOCC1CC1)c1ccc(F)c(F)c1Nc1ccc(I)cc1Cl | 0 | 0 | 0 | 0 | 0 | 0 |  |  |  |  | 
